Experimental data: PubChem BioAssay (NCATS)
Results filed as inconclusive are left out. Active and inactive are the calls of the source. Calls follow the shape of the dose curve; as a rule, active = well fitted inhibition curve with a large enough effect; inconclusive = small, poorly fitted or top-dose-only effect; inactive = flat fitted curve, though single readings scatter.

Key:
[1] = test system: CRL-7250; assay: Cytotoxic Profiling of Annotated Libraries Using Quantitative High-Throughput Screening (AID 1296008); details: Five cell lines viability, CellTiter-Glo ATP luminescence, 48-72 h; max response: hits give low values; also: potency is read from the fitted curve at half-maximal effect
Procedure, shortened: (§1)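 Cytotoxicity was measured as CellTiter-Glo ATP luminescence, read after 10 min at room temperature. Compound treatment of the cells lasted 48 or 72 hr at 37 degrees Celsius in a qHTS format.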

[2] = test system: HEK293; assay: as above; details: Five cell lines viability, CellTiter-Glo ATP luminescence, 48-72 h; max response: hits give low values
Procedure, shortened: as §1

[3] = test system: HaCat; assay: as above; details: Five cell lines viability, CellTiter-Glo ATP luminescence, 48-72 h; max response: hits give low values
Procedure, shortened: as §1

[4] = test system: NIH3T3; assay: as above; details: Five cell lines viability, CellTiter-Glo ATP luminescence, 48-72 h; max response: hits give low values
Procedure, shortened: as §1

[5] = test system: HACAT; assay: qHTS assay to identify novel small-molecules to repurpose for Merkel cell carcinoma treatment (AID 1296009); details: MCC and control cell lines, CellTiter-Glo viability, 72 h; at 44.8 µM (top of the series) unless noted
Procedure, shortened: (§2)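 Cell viability, measured as CellTiter-Glo luminescence, was normalized between DMSO and no-cell wells. The cells had been exposed to 8- or 11-point compound dilutions for 72 hr at 37 degree celsius.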

[6] = test system: HEK293T; assay: as above; details: MCC and control cell lines, CellTiter-Glo viability, 72 h; at 44.8 µM (top of the series) unless noted
Procedure, shortened: as §2

[7] = test system: MCC-13; assay: as above; details: MCC and control cell lines, CellTiter-Glo viability, 72 h; series mostly up to 46 µM
Procedure, shortened: as §2

[8] = test system: MCC-26; assay: as above; details: MCC and control cell lines, CellTiter-Glo viability, 72 h; series mostly up to 46 µM
Procedure, shortened: as §2

[9] = test system: MKL-1; assay: as above; details: MCC and control cell lines, CellTiter-Glo viability, 72 h; series mostly up to 46 µM
Procedure, shortened: as §2

[10] = test system: MKL-2; assay: as above; details: MCC and control cell lines, CellTiter-Glo viability, 72 h; series mostly up to 46 µM
Procedure, shortened: as §2
% is scaled to controls: 0 for no effect and ±100 for the full control effect.
Also: nearly all actives have a fitted effect of over 60% in size.

CCN(CC)CC(=O)Oc1ccc(NC(C)=O)cc1
inactive: max response [1] -7.74% | outcome [2] | outcome [3] | outcome [4] | outcome [5] | outcome [6] | Potency [7] | Potency [8] | Potency [9] | Potency [10]

CC(C)(C)CC(=O)OCC(=O)[C@@]1(O)CC[C@H]2[C@@H]3CCC4=CC(=O)C=C[C@]4(C)[C@H]3[C@@H](O)C[C@@]21C
active: Potency [2] 15 µM
inactive: max response [1] -1.84% | outcome [3] | max response [4] -9.28% | outcome [5] | Potency [7] | Potency [8] | Potency [9]

O=C(CCOCCOCCOCCOCCC(=O)Nc1c(I)cc(I)c(C(=O)O)c1I)Nc1c(I)cc(I)c(C(=O)O)c1I
inactive: max response [1] -8.36% | outcome [2] | outcome [3] | max response [4] 0.931% | outcome [5] | outcome [6] | Potency [7] | Potency [8] | Potency [9] | Potency [10]

COC(=O)c1cc(Cl)ccc1OC
inactive: max response [1] -7.71% | outcome [2] | outcome [3] | outcome [4] | outcome [5] | outcome [6] | Potency [7] | Potency [8] | Potency [9] | Potency [10]

CC(=O)c1ccc(O)c(C(N)=O)c1
inactive: max response [1] 1.65% | outcome [2] | outcome [3] | outcome [4] | outcome [5] | outcome [6] | Potency [7] | Potency [8] | Potency [9] | Potency [10]

Cc1ccc(C(=O)Oc2ccc(C(O)CNC(C)(C)C)cc2OC(=O)c2ccc(C)cc2)cc1 (configuration not stated)
inactive: max response [1] -6.97% | max response [2] 1.15% | outcome [3] | outcome [4] | outcome [5] | Potency [7] | Potency [8]

C[C@H]1C[C@@H]2[C@H]([C@@H](O)C[C@@]3(C)[C@H]2CC[C@]3(O)C(=O)CO)[C@@]2(C)C=CC(=O)C=C12
inactive: max response [1] -5.61% | outcome [2] | outcome [3] | max response [4] 0.285% | outcome [5] | outcome [6] | Potency [7] | Potency [9] | Potency [10]

Nc1c(I)cc(I)c(C(=O)N(CCC(=O)O)c2ccccc2)c1I
inactive: max response [1] 1.19% | max response [2] -0.316% | outcome [3] | max response [4] 0.521% | outcome [5] | Potency [7] | Potency [8] | Potency [9] | Potency [10]

COc1ccc2cc(C=O)ccc2c1
inactive: max response [1] 3.03% | max response [2] 0.484% | outcome [3] | max response [4] 2.35% | outcome [5] | Potency [7] | Potency [8] | Potency [9] | Potency [10]

COc1ccc(CCC(C)=O)cc1
inactive: max response [1] -2.07% | outcome [2] | outcome [3] | outcome [4] | outcome [5] | outcome [6] | Potency [7] | Potency [8] | Potency [9] | Potency [10]

O=C1CC(c2ccc(Cl)cc2)CC(=O)N1
inactive: outcome [1] | outcome [2] | outcome [3] | max response [4] -1.3% | outcome [5] | outcome [6] | Potency [7] | Potency [8] | Potency [9] | Potency [10]

Cc1cc(O)c(C)c(C)c1O
inactive: outcome [1] | outcome [2] | outcome [3] | outcome [4] | outcome [5] | outcome [6] | Potency [7] | Potency [8] | Potency [9] | Potency [10]

COC(=O)c1cc(S(N)(=O)=O)ccc1OC
inactive: max response [1] -27.4% | max response [2] 4.21% | outcome [3] | outcome [4] | outcome [5] | Potency [7] | Potency [8] | Potency [9] | Potency [10]

O=C(O)CCCC[P+](c1ccccc1)(c1ccccc1)c1ccccc1
inactive: max response [1] 1.78% | outcome [2] | outcome [3] | max response [4] 3.89% | outcome [5] | outcome [6] | Potency [7] | Potency [8] | Potency [9] | Potency [10]

CC1(C)OC(=O)Nc2ccc(Br)cc21
inactive: outcome [1] | outcome [2] | outcome [3] | max response [4] 3.48% | outcome [5] | outcome [6] | Potency [7] | Potency [8] | Potency [9] | Potency [10]

COc1ccc(/C(C)=C/C(=O)O)c(OC)c1
inactive: max response [1] 0.36% | outcome [2] | outcome [3] | outcome [4] | outcome [5] | outcome [6] | Potency [7] | Potency [8] | Potency [9] | Potency [10]

Cc1onc(-c2ccccc2)c1C(=O)Cl
inactive: max response [1] -2.71% | max response [2] 0.397% | outcome [3] | max response [4] 4.1% | outcome [5] | Potency [7] | Potency [8] | Potency [9] | Potency [10]

COC(=O)CCCCC(CCSS/C(CCO)=C(\C)N(C=O)Cc1cnc(C)nc1N)SC(C)=O (configuration not stated)
inactive: outcome [1] | outcome [2] | outcome [3] | outcome [4] | outcome [5] | outcome [6] | Potency [7] | Potency [9] | Potency [10]

Cc1ccc(C(C)OC(=O)C2(C)CCC(C(=O)O)C2(C)C)cc1 (configuration not stated)
inactive: max response [1] 3.77% | outcome [2] | outcome [3] | outcome [4] | outcome [5] | outcome [6] | Potency [7] | Potency [8] | Potency [9] | Potency [10]

COc1ccc2c(c1)c(CC(=O)OC/C=C(\C)CC/C=C(\C)CCC=C(C)C)c(C)n2C(=O)c1ccc(Cl)cc1
inactive: outcome [1] | max response [2] -3.27% | outcome [3] | max response [4] 4.12% | outcome [5] | Potency [7] | Potency [8] | Potency [9]
